Data as given in PubChem BioAssay (NCI).
Compounds without any hit were thinned out: in the full panel of roughly 83,000, 20% have a hit.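 Single-dose data. Exposure time 48 hours. Values below 10 considered active.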 Activity calls are given as the source filed them.

Experiments:
Assay in all cases: NCI-60 one-dose screen, 48 h (100 = growth as untreated, 0 = no growth, -100 = all killed)
Details in all cases: 10 µM unless noted
DU-145 prostate = system: DU-145 prostate
K-562 leukemia = system: K-562 leukemia
MALME-3M melanoma = system: MALME-3M melanoma
MDA-MB-231 breast = system: MDA-MB-231 breast
RXF 393 renal = system: RXF 393 renal
SF-268 CNS = system: SF-268 CNS
SF-295 CNS = system: SF-295 CNS
SF-539 CNS = system: SF-539 CNS
UACC-257 melanoma = system: UACC-257 melanoma
M14 melanoma = system: M14 melanoma
HCT-15 colon = system: HCT-15 colon
HT29 colon = system: HT29 colon
SNB-75 CNS = system: SNB-75 CNS
SNB-19 CNS = system: SNB-19 CNS
U251 CNS = system: U251 CNS
PC-3 prostate = system: PC-3 prostate
SK-MEL-5 melanoma = system: SK-MEL-5 melanoma
UACC-62 melanoma = system: UACC-62 melanoma
LOX IMVI melanoma = system: LOX IMVI melanoma
SK-MEL-28 melanoma = system: SK-MEL-28 melanoma

Measured: growth

CCCCNC(=O)NS(=O)(=O)Cc1ccccc1
inactive: DU-145 prostate 111% | K-562 leukemia 99.7% | MALME-3M melanoma 117% | MDA-MB-231 breast 127% | RXF 393 renal 124% | SF-268 CNS 107% | SF-295 CNS 116% | SF-539 CNS 101% | UACC-257 melanoma 104% | M14 melanoma 106% | HCT-15 colon 109% | HT29 colon 114% | SNB-75 CNS 95.3% | SNB-19 CNS 114% | U251 CNS 96.4% | PC-3 prostate 102% | SK-MEL-5 melanoma 107% | UACC-62 melanoma 104% | LOX IMVI melanoma 107% | SK-MEL-28 melanoma 108%

COc1ccc(C(=O)CSc2nnc(-c3cc(-c4ccccc4)nc4ccccc34)o2)cc1
inactive: DU-145 prostate 110% | K-562 leukemia 103% | MALME-3M melanoma 96.7% | MDA-MB-231 breast 98.7% | RXF 393 renal 122% | SF-268 CNS 100% | SF-295 CNS 102% | SF-539 CNS 106% | UACC-257 melanoma 105% | M14 melanoma 105% | HCT-15 colon 103% | HT29 colon 113% | SNB-75 CNS 102% | SNB-19 CNS 94.3% | U251 CNS 103% | PC-3 prostate 105% | SK-MEL-5 melanoma 105% | UACC-62 melanoma 98% | LOX IMVI melanoma 101% | SK-MEL-28 melanoma 109%

CC(C)c1ccc(C(=O)Nc2sc3c(c2C#N)CCC(=O)C3)cc1
inactive: DU-145 prostate 43.9% | SF-268 CNS 26.9% | SNB-19 CNS 11.4% | U251 CNS 15% | LOX IMVI melanoma 16.7% | SK-MEL-28 melanoma 22.3%
active: K-562 leukemia 1.57% | MALME-3M melanoma -41.2% | MDA-MB-231 breast -39.6% | RXF 393 renal -38.5% | SF-295 CNS -7.58% | SF-539 CNS -48.4% | UACC-257 melanoma -2.97% | M14 melanoma -6.52% | HCT-15 colon -24.5% | HT29 colon 8.34% | SNB-75 CNS -42.1% | PC-3 prostate 1.47% | SK-MEL-5 melanoma -62.9% | UACC-62 melanoma -27.8%

O=C(O)c1cc([N+](=O)[O-])ccc1Br
inactive: DU-145 prostate 106% | K-562 leukemia 100% | MALME-3M melanoma 102% | MDA-MB-231 breast 101% | RXF 393 renal 110% | SF-268 CNS 102% | SF-295 CNS 97.2% | SF-539 CNS 94.8% | UACC-257 melanoma 102% | M14 melanoma 98.3% | HCT-15 colon 98.4% | HT29 colon 103% | SNB-75 CNS 89.5% | SNB-19 CNS 99.1% | U251 CNS 96.3% | PC-3 prostate 100% | SK-MEL-5 melanoma 98.9% | UACC-62 melanoma 91.9% | LOX IMVI melanoma 94.7% | SK-MEL-28 melanoma 97.8%

C[C@]12CCc3nc(Nc4ccccc4)sc3C1=CC[C@@H]1[C@@H]2CC[C@]2(C)/C(=N/NC(N)=S)CC[C@@H]12
active: K-562 leukemia 9.46% | RXF 393 renal -8.56% | HCT-15 colon -11.6% | HT29 colon 5.72%
inactive: DU-145 prostate 36.3% | MALME-3M melanoma 69.5% | MDA-MB-231 breast 56.3% | SF-268 CNS 49.3% | SF-295 CNS 21.2% | SF-539 CNS 37.3% | UACC-257 melanoma 67.9% | M14 melanoma 73.1% | SNB-75 CNS 35.3% | SNB-19 CNS 62.1% | U251 CNS 37.3% | PC-3 prostate 26.6% | SK-MEL-5 melanoma 38.1% | UACC-62 melanoma 42.6% | LOX IMVI melanoma 69.6% | SK-MEL-28 melanoma 63.6%

CC1(C)CC[C@]2(C(N)=O)CC[C@]3(C)C(=CC[C@@H]4[C@@]5(C)C/C(=C/c6ccncc6)C(=O)C(C)(C)[C@@H]5CC[C@]43C)[C@@H]2C1
active: DU-145 prostate -36.4% [100 µM] | K-562 leukemia 3.83% [100 µM] | MALME-3M melanoma -84.9% [100 µM] | MDA-MB-231 breast -75% [100 µM] | RXF 393 renal -52.5% [100 µM] | SF-268 CNS -37.2% [100 µM] | SF-295 CNS -64.4% [100 µM] | SF-539 CNS -68.1% [100 µM] | UACC-257 melanoma -58.6% [100 µM] | M14 melanoma -24.4% [100 µM] | HCT-15 colon -49.7% [100 µM] | HT29 colon -65.4% [100 µM] | SNB-75 CNS -86.4% [100 µM] | SNB-19 CNS -83.8% [100 µM] | U251 CNS -81.1% [100 µM] | PC-3 prostate -33.5% [100 µM] | SK-MEL-5 melanoma -71.1% [100 µM] | UACC-62 melanoma -79.7% [100 µM] | LOX IMVI melanoma -51.4% [100 µM] | SK-MEL-28 melanoma -64.7% [100 µM]

N#Cc1c(N2CCOCC2)nc(=S)[nH]c1-c1ccco1
active: MALME-3M melanoma 2.17%
inactive: DU-145 prostate 79.2% | K-562 leukemia 88.4% | MDA-MB-231 breast 61.1% | RXF 393 renal 71.3% | SF-268 CNS 77.3% | SF-295 CNS 47.4% | SF-539 CNS 78.5% | UACC-257 melanoma 92.8% | M14 melanoma 39.8% | HCT-15 colon 71.4% | HT29 colon 63.7% | SNB-75 CNS 15.9% | SNB-19 CNS 83.8% | U251 CNS 76.4% | PC-3 prostate 42.6% | SK-MEL-5 melanoma 62.6% | UACC-62 melanoma 43.7% | LOX IMVI melanoma 63.7% | SK-MEL-28 melanoma 77.6%

CC(C)c1ccc(C(=O)Nc2nc3ccc(O)cc3s2)cc1
active: K-562 leukemia -1.97% | SF-295 CNS -36.4% | SF-539 CNS -21.9% | M14 melanoma 3.05% | HCT-15 colon 7.82% | SK-MEL-5 melanoma -6.4% | LOX IMVI melanoma -25.9%
inactive: DU-145 prostate 42.1% | MALME-3M melanoma 26.3% | MDA-MB-231 breast 73% | RXF 393 renal 67.3% | SF-268 CNS 51.5% | UACC-257 melanoma 25.9% | HT29 colon 30.4% | SNB-75 CNS 63.7% | SNB-19 CNS 53.8% | U251 CNS 58.4% | PC-3 prostate 42.4% | UACC-62 melanoma 10.8% | SK-MEL-28 melanoma 26.5%
